Assays:
Assay in all cases: log2 ratio of Biotin-Ahx-Ub-VS probe labelling (fragment/DMSO); higher = less target engagement (more negative = stronger competition), active = hit call of the paper (q ≤ 0.05, log2 ratio ≤ -1)
Conditions in all cases: compound concentration: 200 uM; treatment time: 3 h
ALG13 = molecular target: T1, ALG13 (UniProt Q9NP73)
T1 sequence (whole entry): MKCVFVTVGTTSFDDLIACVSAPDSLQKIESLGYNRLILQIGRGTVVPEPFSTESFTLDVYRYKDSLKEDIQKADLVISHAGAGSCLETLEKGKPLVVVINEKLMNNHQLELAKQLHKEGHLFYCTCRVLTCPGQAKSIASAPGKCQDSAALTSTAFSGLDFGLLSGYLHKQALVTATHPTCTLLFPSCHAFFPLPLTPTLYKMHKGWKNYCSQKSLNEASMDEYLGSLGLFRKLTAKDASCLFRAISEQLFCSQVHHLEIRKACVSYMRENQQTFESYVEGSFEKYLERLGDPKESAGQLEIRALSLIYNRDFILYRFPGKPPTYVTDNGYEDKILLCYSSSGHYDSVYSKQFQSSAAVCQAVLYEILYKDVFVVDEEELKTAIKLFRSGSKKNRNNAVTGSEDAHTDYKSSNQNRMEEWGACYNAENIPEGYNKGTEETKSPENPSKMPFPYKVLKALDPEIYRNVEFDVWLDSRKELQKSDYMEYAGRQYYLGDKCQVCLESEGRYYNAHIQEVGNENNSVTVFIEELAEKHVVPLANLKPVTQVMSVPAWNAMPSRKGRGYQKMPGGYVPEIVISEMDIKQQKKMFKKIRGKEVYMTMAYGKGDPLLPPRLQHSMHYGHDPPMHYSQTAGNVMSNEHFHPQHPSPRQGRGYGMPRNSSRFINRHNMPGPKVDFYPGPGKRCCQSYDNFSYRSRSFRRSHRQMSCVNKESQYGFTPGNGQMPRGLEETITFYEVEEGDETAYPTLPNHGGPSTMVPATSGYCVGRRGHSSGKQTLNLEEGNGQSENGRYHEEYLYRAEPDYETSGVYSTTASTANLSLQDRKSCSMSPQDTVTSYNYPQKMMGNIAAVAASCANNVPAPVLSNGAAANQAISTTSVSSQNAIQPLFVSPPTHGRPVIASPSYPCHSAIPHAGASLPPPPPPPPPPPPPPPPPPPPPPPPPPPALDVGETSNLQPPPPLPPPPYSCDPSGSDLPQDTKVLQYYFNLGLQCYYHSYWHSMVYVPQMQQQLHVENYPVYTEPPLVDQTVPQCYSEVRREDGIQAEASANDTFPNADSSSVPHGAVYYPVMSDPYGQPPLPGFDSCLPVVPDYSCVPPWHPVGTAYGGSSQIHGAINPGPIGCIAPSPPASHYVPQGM
In short: (§1)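 Lysate from HEK293T cells, 495 µg per sample in Tris/CHAPS/IGEPAL buffer with protease inhibitors, was treated for 3 h in triplicate with fragment at 200 µM or vehicle. Biotin-Ahx-Ub-VS was next added at 0.5 µM final for 1 h. The labelled DUBs were enriched with NeutrAvidin, digested with LysC and trypsin, and run by diaPASEF LC-MS/MS, with values given as average log2 fragment/vehicle ratios by unpaired t-test on global-median-normalised Spectronaut quantities of proteins with ≥2 unique peptides.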

ATXN3 = ATXN3 (UniProt P54252)
In short: as §1

BAP1 = molecular target: T2, BAP1 (UniProt Q92560)
T2 sequence (whole entry): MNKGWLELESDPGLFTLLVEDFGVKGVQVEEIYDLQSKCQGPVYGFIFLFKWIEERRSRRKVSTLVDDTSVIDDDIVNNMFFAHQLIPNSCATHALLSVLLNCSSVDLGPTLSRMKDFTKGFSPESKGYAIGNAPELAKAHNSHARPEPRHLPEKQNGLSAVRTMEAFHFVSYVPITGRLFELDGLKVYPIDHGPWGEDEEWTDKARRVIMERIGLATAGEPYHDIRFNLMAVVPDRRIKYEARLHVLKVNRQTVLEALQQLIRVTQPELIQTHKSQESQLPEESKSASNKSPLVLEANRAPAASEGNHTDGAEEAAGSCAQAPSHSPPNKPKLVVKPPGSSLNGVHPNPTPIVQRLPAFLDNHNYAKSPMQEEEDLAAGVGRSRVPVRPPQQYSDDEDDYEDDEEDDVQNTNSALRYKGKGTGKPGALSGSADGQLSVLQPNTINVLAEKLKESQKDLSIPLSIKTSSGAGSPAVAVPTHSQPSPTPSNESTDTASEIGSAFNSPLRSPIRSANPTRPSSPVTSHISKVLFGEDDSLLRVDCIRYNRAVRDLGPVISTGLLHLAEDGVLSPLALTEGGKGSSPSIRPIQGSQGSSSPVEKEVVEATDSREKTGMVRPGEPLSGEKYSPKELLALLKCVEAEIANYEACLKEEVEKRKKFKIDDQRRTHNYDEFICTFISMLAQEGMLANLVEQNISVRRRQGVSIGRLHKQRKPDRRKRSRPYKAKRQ
In short: as §1

EIF3F = EIF3F (UniProt O00303)
In short: as §1

EIF3H = EIF3H (UniProt O15372)
In short: as §1

FAM105A = molecular target: T3, FAM105A (UniProt Q9NUU6)
T3 sequence (whole entry): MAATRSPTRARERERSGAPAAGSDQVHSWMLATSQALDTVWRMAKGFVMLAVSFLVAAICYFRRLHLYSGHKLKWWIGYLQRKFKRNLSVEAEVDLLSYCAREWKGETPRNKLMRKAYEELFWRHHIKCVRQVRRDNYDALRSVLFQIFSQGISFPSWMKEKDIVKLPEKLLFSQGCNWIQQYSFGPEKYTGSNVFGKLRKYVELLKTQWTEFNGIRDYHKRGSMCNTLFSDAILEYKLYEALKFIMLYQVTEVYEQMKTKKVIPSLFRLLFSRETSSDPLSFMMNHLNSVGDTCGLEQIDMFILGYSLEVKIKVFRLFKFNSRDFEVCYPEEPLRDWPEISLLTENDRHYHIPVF
In short: as §1

OTUB1 = OTUB1 (UniProt Q96FW1)
In short: as §1

OTUD4 = molecular target: T4, OTUD4 (UniProt Q01804)
T4 sequence (whole entry): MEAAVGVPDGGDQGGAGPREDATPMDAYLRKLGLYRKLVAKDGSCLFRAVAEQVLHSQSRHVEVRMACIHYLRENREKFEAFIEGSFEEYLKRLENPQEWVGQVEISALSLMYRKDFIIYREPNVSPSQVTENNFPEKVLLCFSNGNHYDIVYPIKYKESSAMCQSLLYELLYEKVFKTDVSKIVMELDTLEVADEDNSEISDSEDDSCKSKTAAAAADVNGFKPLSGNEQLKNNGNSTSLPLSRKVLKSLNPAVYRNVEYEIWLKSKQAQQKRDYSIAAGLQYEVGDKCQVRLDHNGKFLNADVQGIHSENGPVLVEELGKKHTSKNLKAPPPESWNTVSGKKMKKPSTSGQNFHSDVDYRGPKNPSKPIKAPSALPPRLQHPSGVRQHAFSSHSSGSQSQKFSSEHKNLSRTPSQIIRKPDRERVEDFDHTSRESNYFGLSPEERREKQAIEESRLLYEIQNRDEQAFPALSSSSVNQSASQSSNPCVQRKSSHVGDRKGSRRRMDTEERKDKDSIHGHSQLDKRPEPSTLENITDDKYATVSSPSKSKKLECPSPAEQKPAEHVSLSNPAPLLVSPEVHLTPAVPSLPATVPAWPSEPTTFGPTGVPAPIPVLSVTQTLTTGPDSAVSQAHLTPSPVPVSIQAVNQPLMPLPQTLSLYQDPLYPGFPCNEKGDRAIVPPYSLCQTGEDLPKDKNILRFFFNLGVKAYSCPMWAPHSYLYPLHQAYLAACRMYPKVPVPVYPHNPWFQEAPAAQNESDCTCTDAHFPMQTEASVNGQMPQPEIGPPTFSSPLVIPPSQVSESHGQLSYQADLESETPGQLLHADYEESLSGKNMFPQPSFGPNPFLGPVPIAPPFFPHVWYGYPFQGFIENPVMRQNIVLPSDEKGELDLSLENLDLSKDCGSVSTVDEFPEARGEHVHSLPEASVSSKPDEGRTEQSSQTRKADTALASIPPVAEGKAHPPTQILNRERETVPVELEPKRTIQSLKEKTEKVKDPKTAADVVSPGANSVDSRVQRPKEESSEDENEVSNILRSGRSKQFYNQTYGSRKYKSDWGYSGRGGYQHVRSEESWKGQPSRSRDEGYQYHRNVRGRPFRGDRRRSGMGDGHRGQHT
In short: as §1

OTUD5 = molecular target: T5, OTUD5 (UniProt Q96G74)
T5 sequence (whole entry): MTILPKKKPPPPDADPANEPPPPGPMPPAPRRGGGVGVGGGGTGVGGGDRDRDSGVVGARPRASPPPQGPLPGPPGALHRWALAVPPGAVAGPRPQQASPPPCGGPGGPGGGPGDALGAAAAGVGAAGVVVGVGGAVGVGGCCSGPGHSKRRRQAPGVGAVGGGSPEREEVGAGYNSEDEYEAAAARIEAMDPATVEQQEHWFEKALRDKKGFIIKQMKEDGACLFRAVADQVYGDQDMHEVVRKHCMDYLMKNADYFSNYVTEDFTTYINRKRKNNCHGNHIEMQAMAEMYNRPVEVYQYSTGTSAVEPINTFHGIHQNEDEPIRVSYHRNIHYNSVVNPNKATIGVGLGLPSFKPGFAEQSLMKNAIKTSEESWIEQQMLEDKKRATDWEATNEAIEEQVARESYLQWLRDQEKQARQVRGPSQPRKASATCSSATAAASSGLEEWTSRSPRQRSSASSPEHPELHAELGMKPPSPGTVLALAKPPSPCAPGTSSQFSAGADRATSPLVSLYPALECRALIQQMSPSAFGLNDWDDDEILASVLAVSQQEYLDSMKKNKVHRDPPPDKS
In short: as §1

Measured: log2 ratio of Biotin-Ahx-Ub-VS probe labelling

EIF3H, sequence (O15372 whole entry): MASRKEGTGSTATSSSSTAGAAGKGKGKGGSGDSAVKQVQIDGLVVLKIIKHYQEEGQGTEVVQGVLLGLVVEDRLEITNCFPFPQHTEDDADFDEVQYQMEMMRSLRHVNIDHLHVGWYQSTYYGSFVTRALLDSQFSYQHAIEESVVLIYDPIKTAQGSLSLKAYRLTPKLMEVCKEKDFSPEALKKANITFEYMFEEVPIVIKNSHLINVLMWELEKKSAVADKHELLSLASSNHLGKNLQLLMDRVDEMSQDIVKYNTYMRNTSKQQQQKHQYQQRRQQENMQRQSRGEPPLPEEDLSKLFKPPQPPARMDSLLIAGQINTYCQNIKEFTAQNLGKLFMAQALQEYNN
EIF3F, sequence (O00303 whole entry): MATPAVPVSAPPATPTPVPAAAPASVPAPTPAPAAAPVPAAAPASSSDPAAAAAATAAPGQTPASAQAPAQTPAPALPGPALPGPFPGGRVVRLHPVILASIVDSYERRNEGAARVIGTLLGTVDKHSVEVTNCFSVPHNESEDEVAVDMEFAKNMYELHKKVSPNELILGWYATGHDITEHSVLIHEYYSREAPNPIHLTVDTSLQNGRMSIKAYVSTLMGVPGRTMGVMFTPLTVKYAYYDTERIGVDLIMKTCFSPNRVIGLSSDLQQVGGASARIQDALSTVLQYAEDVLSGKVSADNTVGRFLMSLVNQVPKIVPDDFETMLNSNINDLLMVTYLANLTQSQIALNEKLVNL
ATXN3, sequence (P54252 whole entry): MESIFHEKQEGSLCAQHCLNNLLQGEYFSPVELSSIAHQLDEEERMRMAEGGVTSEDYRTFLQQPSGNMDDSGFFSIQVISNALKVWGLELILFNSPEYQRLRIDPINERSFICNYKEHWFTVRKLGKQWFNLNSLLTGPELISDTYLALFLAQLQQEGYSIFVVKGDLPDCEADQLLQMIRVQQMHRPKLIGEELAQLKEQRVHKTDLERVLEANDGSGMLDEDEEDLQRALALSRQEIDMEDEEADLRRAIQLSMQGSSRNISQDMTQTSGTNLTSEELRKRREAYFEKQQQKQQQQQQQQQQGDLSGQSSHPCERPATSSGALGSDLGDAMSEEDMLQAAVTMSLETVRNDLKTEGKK
OTUB1, sequence (Q96FW1 whole entry): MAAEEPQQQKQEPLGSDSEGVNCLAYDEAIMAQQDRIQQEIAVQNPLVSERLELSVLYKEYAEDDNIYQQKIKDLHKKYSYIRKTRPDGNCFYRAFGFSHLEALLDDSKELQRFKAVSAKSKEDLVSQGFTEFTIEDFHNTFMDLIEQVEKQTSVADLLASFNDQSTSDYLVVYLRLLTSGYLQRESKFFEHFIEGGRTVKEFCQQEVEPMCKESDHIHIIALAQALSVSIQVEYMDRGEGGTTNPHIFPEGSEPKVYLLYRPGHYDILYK

Cc1nc(CN2CCN(C(=O)CCl)CC2)cs1
inactive: ALG13 0.271 | ATXN3 -0.309 | BAP1 -0.469 | EIF3F -0.26 | EIF3H 0.0747 | FAM105A 0.151 | OTUB1 0.0298 | OTUD4 -0.0355 | OTUD5 -0.265

Reference: the supplement of paper PMC11732987, “Enantioselective OTUD7B fragment discovery through chemoproteomics screening and high-throughput optimisation” (Communications Chemistry, 2025)
